# Article PMC8384837, “Expanding the binding specificity for RNA recognition by a PUF domain”
# Molecular target: PUM1 PUF domain R4-WAS (Homo sapiens, UniProt Q14671 828-1176, N971W;H972A;Q975S)
# Assay: yeast three-hybrid, YBZ-1, SC-Leu-His + 0.5 mM 3-AT, 4 days
# Details: tags: N-Gal4 AD-HA kept; label: inside an RPR1-promoter hybrid RNA with tandem MS2 sites; ssRNA
# Summary of the method: (§1)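 Pumilio-1 PUF domain libraries, randomized at the three base-contacting residues of each repeat, were co-expressed with matching RNA elements from a centromeric plasmid in strain YBZ-1, which carries a LexA–MS2 coat fusion and a HIS3 reporter. Transformants grew for four days on SC-Leu (input) or on SC-Leu-His + 0.5 mM 3-AT (selection), and the repeat regions were PCR-amplified and Illumina-sequenced. The interaction score is the log change in variant frequency from input to selection. That logarithm is base 2, with a pseudocount of 1 where a variant was absent.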
# PUM1 PUF domain R4-WAS, sequence (Q14671 828-1176 N971W/H972A/Q975S): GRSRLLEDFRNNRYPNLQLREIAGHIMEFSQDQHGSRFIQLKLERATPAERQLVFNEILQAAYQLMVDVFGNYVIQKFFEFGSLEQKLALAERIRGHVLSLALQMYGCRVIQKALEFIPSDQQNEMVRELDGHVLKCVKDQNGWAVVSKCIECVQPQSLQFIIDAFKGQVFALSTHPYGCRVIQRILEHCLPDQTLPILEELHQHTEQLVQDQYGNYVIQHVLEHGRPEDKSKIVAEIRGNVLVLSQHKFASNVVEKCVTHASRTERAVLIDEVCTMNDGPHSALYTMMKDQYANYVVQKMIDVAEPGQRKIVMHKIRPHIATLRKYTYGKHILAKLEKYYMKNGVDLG
row,Sequence,binding signal
1,GGCUAGAACUAGUGGAUCCCCCGGCGCCCGGCGGCUCGAGCCCGGGUAAGUGUAUAUAGUCUGCAUGCCGCCGGGCGCCAUGCCUGCAGGUCGACUCUAGAAAACAUG,4.67 log2 enrichment (interaction score)
2,GGCUAGAACUAGUGGAUCCCCCGGCGCCCGGCGGCUCGAGCCCGGGUAAGUGUAAAUAGUCUGCAUGCCGCCGGGCGCCAUGCCUGCAGGUCGACUCUAGAAAACAUG,2.5 log2 enrichment (interaction score)
3,GGCUAGAACUAGUGGAUCCCCCGGCGCCCGGCGGCUCGAGCCCGGGUAAGUGUACAUAGUCUGCAUGCCGCCGGGCGCCAUGCCUGCAGGUCGACUCUAGAAAACAUG,3.76 log2 enrichment (interaction score)

# Molecular target: PUM1 PUF domain R5-LHA (Homo sapiens, UniProt Q14671 828-1176, C1007L;R1008H;Q1011A)
# Assay: as above
# Details: tags: N-Gal4 AD-HA kept; label: inside an RPR1-promoter hybrid RNA with tandem MS2 sites; ssRNA
# Summary of the method: as §1
# PUM1 PUF domain R5-LHA, sequence (Q14671 828-1176 C1007L/R1008H/Q1011A): as the sequence (Q14671 828-1176 N971W/H972A/Q975S) above, with W144N, A145H, S148Q, C180L, R181H, Q184A counted along it
row,Sequence,binding signal
1,GGCUAGAACUAGUGGAUCCCCCGGCGCCCGGCGGCUCGAGCCCGGGUAAGUGUCAAUAGUCUGCAUGCCGCCGGGCGCCAUGCCUGCAGGUCGACUCUAGAAAACAUG,3 log2 enrichment (interaction score)
2,GGCUAGAACUAGUGGAUCCCCCGGCGCCCGGCGGCUCGAGCCCGGGUAAGUGUAAAUAGUCUGCAUGCCGCCGGGCGCCAUGCCUGCAGGUCGACUCUAGAAAACAUG,2.04 log2 enrichment (interaction score)
3,GGCUAGAACUAGUGGAUCCCCCGGCGCCCGGCGGCUCGAGCCCGGGUAAGUGUUAAUAGUCUGCAUGCCGCCGGGCGCCAUGCCUGCAGGUCGACUCUAGAAAACAUG,4.62 log2 enrichment (interaction score)

# Molecular target: PUM1 PUF domain R5-RRR (Homo sapiens, UniProt Q14671 828-1176, C1007R;Q1011R)
# Assay: as above
# Details: tags: N-Gal4 AD-HA kept; label: inside an RPR1-promoter hybrid RNA with tandem MS2 sites; ssRNA
# Summary of the method: as §1
# PUM1 PUF domain R5-RRR, sequence (Q14671 828-1176 C1007R/Q1011R): as the sequence (Q14671 828-1176 N971W/H972A/Q975S) above, with W144N, A145H, S148Q, C180R, Q184R counted along it
row,Sequence,binding signal
1,GGCUAGAACUAGUGGAUCCCCCGGCGCCCGGCGGCUCGAGCCCGGGUAAGUGUCAAUAGUCUGCAUGCCGCCGGGCGCCAUGCCUGCAGGUCGACUCUAGAAAACAUG,4.35 log2 enrichment (interaction score)
2,GGCUAGAACUAGUGGAUCCCCCGGCGCCCGGCGGCUCGAGCCCGGGUAAGUGUGAAUAGUCUGCAUGCCGCCGGGCGCCAUGCCUGCAGGUCGACUCUAGAAAACAUG,1.36 log2 enrichment (interaction score)
3,GGCUAGAACUAGUGGAUCCCCCGGCGCCCGGCGGCUCGAGCCCGGGUAAGUGUAAAUAGUCUGCAUGCCGCCGGGCGCCAUGCCUGCAGGUCGACUCUAGAAAACAUG,2.32 log2 enrichment (interaction score)
4,GGCUAGAACUAGUGGAUCCCCCGGCGCCCGGCGGCUCGAGCCCGGGUAAGUGUUAAUAGUCUGCAUGCCGCCGGGCGCCAUGCCUGCAGGUCGACUCUAGAAAACAUG,4.33 log2 enrichment (interaction score)

# Molecular target: PUM1 PUF domain R8-KFF (Homo sapiens, UniProt Q14671 828-1176, N1122K;Y1123F;Q1126F)
# Assay: as above
# Details: tags: N-Gal4 AD-HA kept; label: inside an RPR1-promoter hybrid RNA with tandem MS2 sites; ssRNA
# Summary of the method: as §1
# PUM1 PUF domain R8-KFF, sequence (Q14671 828-1176 N1122K/Y1123F/Q1126F): as the sequence (Q14671 828-1176 N971W/H972A/Q975S) above, with W144N, A145H, S148Q, N295K, Y296F, Q299F counted along it
row,Sequence,binding signal
1,GGCUAGAACUAGUGGAUCCCCCGGCGCCCGGCGGCUCGAGCCCGGGUAAGCGUAAAUAGUCUGCAUGCCGCCGGGCGCCAUGCCUGCAGGUCGACUCUAGAAAACAUG,2.98 log2 enrichment (interaction score)
2,GGCUAGAACUAGUGGAUCCCCCGGCGCCCGGCGGCUCGAGCCCGGGUAAGGGUAAAUAGUCUGCAUGCCGCCGGGCGCCAUGCCUGCAGGUCGACUCUAGAAAACAUG,2.27 log2 enrichment (interaction score)
3,GGCUAGAACUAGUGGAUCCCCCGGCGCCCGGCGGCUCGAGCCCGGGUAAGUGUAAAUAGUCUGCAUGCCGCCGGGCGCCAUGCCUGCAGGUCGACUCUAGAAAACAUG,2.66 log2 enrichment (interaction score)

# Molecular target: PUM1 PUF domain R1-YVR (Homo sapiens, UniProt Q14671 828-1176, S863Y;R864V;Q867R)
# Assay: as above
# Details: tags: N-Gal4 AD-HA kept; label: inside an RPR1-promoter hybrid RNA with tandem MS2 sites; ssRNA
# Summary of the method: as §1
# PUM1 PUF domain R1-YVR, sequence (Q14671 828-1176 S863Y/R864V/Q867R): as the sequence (Q14671 828-1176 N971W/H972A/Q975S) above, with S36Y, R37V, Q40R, W144N, A145H, S148Q counted along it
row,Sequence,binding signal
1,GGCUAGAACUAGUGGAUCCCCCGGCGCCCGGCGGCUCGAGCCCGGGUAAGUGUAAAUCGUCUGCAUGCCGCCGGGCGCCAUGCCUGCAGGUCGACUCUAGAAAACAUG,6.93 log2 enrichment (interaction score)
2,GGCUAGAACUAGUGGAUCCCCCGGCGCCCGGCGGCUCGAGCCCGGGUAAGUGUAAAUUGUCUGCAUGCCGCCGGGCGCCAUGCCUGCAGGUCGACUCUAGAAAACAUG,6.97 log2 enrichment (interaction score)
3,GGCUAGAACUAGUGGAUCCCCCGGCGCCCGGCGGCUCGAGCCCGGGUAAGUGUAAAUGGUCUGCAUGCCGCCGGGCGCCAUGCCUGCAGGUCGACUCUAGAAAACAUG,3.38 log2 enrichment (interaction score)
